Inconclusive results are not listed. The source made the active and inactive calls. Calls come from the whole dose curve; as a rule, active = well fitted inhibition curve with a large enough effect; inconclusive = small, poorly fitted or top-dose-only effect, or effect the other way; inactive = no such curve, though single readings can be large or run the other way.
Biological target: Nuclear receptor ROR-gamma (Mus musculus) (UniProt P51450)
Experiment: Secondary confirmation assay for inhibitors of ROR gamma transcriptional activity
Settings: Drosophila S2 Gal4-RORgamma UAS-luciferase reporter, 20 h
Excerpt: NIH Molecular Libraries Probe Production Network [MLPCN] NIH Chemical Genomics Center [NCGC] MLPCN Grant: R03 DA026211-01 Assay Provider: Dan Littman, New York University Keywords: NIH Roadmap, MLPCN, MLI, MLSMR, qHTS, NCGC, qHTS, nuclear hormone receptor, retinoic acid-related orphan receptor, ROR gamma Assay Overview: The retinoic acid-related orphan receptor (ROR) gamma is a transcription factor that has a central role in the differentiation of Th17 cells, a subset of T helper cells that secrete the inflammatory cytokines IL-17, IL-17F, and IL-22. Th17 cells have been implicated in graft versus host disease, autoimmune disease and asthma. ROR gamma is induced in naive T helper cells in the presence of TGF-beta combined with IL-6, IL-21, or IL-23, and thereafter directs the expression of the Th17 lineage cytokines. To study the mechanism of action of ROR gamma, an insect cell-based assay was screened. […] Small molecule inhibitors of ROR gamma activity are detected by a decrease in luciferase reporter activity.
Assay Protocol Summary: For screening, 600 cells in 4 uL/well were dispensed into white solid 1536-well plates (Grenier) using a solenoid-based dispenser. […] After addition of 1.5 uL Photinus luciferase detection reagent, the plates were incubated 10 min at ambient temperature and then read by an ViewLux (Perkin Elmer) to detect luminescence. […]

Chain of Nuclear receptor ROR-gamma (Mus musculus) (P51450 whole entry, looked up): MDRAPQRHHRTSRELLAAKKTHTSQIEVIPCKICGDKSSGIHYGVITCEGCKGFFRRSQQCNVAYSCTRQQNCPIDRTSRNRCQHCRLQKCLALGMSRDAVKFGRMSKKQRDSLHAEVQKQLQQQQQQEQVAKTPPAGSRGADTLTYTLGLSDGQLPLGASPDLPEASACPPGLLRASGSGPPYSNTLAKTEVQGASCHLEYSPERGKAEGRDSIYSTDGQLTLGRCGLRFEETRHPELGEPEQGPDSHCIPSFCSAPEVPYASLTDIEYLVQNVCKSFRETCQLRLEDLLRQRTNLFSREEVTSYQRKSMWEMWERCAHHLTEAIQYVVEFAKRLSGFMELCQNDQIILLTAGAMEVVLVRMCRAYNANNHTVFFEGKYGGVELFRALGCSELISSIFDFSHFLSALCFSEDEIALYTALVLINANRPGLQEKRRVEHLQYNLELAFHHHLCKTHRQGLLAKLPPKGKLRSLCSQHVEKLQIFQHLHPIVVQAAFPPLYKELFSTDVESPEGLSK

Row | SMILES | Potency
1 | CC1OC(O[C@@H]2C(O)CC(O[C@@H]3C(O)C[C@@H](OC4CC[C@@]5(C)C6CC[C@]7(C)C(C8=CC(=O)OC8)C(O)C[C@@]7(O)[C@H]6CC[C@@H]5C4)OC3C)OC2C)CC(O)C1O (some centres not stated) | 4.07 µM (active)
2 | CO[C@H]1[C@@H](O)CC(OC2[C@@H](O)CC(OC3[C@@H](O)C[C@H](OC4CC[C@@]5(C)C(CCC6C5CC(O)[C@]5(C)[C@H](C7=CC(=O)OC7)CCC65O)C4)O[C@@H]3C)O[C@@H]2C)O[C@@H]1C (some centres not stated) | 1.82 µM (active)
